Only a selection was taken, and hits are over-represented in it overall.
BRCT PPI green: qHTS Assay for Inhibitors of BRCT-Phosphoprotein Interaction (Green Fluorophore). Breast cancer type 1 susceptibility protein (Homo sapiens), P38398. BRCA1 BRCT-phosphopeptide binding, green fluorescence polarization. Potency, µM (doses to about 76.9 µM), usual class: inhibitors. 75,000 tested, 0.05% active. AID 875, 2007
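Compounds were incubated for 12 min at room temperature with a complex of 100 nM fluorescein-tagged pBACH1 decapeptide and 250 nM His-tagged BRCT protein. Buffer was phosphate pH 7.3 with EDTA, DTT and Tween 20. Disruption of binding lowers the polarization signal.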
Pol III holo inh: qHTS Assay for Inhibitors of DNA Polymerase III Holoenzyme System | reconstituted DNA polymerase III holoenzyme replication, biochemical | Potency, µM (top dose mostly 57.1 µM) | 71,000 tested, 0.25% active | AID 603, 2007
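Reconstituted *E. coli* holoenzyme (0.35 nM Pol III, 1 nM beta, 154 nM SSB, 2 nM primase) was preincubated with compound for 15 min at RT. Synthesis on 1.4 nM ssM13Gori ran 35 min, then was stopped with PicoGreen/EDTA and read as dsDNA fluorescence.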
BRCT inh red: qHTS Assay for Inhibitors of BRCT-Phosphoprotein Interaction (Red Fluorophore); Breast cancer type 1 susceptibility protein (Homo sapiens), P38398; Potency, µM (top dose mostly 76.9 µM), hits mostly inhibitors; AID 892, 2007; BRCT-phosphopeptide binding, red fluorescence polarization; 75,000 tested, 0.03% active
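Fluorescence polarization: 100 nM His-tagged BRCA1 BRCT with 100 nM TAMRA-labelled phospho-BACH1 decapeptide, phosphate buffer pH 7.3 with 150 mM NaCl, DTT, 0.01% Tween 20; 12 min RT. Binding inhibition seen as FP decrease.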
TsaE inh: qHTS Assay for Inhibitors of YjeE; purified YjeE enzyme, qHTS inhibition assay; Potency, µM; 71,000 tested, 0.05% active; AID 605, 2007
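Purified YjeE (10 uM) with BODIPY Texas Red-labeled ADP probe (2 uM); compounds pin-transferred, 15 min at room temperature. Binding inhibition read as decreased fluorescence polarization; ADP titration as control.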
ALOX15 inhib: qHTS Assay for Inhibitors of 15-hLO (15-human lipoxygenase); Polyunsaturated fatty acid lipoxygenase ALOX15 (Homo sapiens), P16050; purified 15hLO-1, xylenol orange hydroperoxide absorbance; Potency, µM (top dose mostly 57.1 µM), hits mostly inhibitors; 74,000 tested, 1.4% active; also: nearly all actives have a fitted effect of over 55% in size
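Hydroperoxide formed from arachidonic acid (50 uM) by purified human 15hLO-1 (40 nM) oxidizes ferrous iron, and the ferric-xylenol orange complex is read at 573 versus 405 nm. Compounds were preincubated 15 min; reaction ran 6 min at room temperature.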
15-hLO-2 inh: qHTS Assay for Inhibitors of 15-hLO-2 (15-human lipoxygenase 2) | purified 15hLO-2, xylenol orange hydroperoxide absorbance | Potency, µM (series often up to 57.1 µM), hits mostly inhibitors | 110,000 tested, 0.56% active | AID 881, 2007; also: nearly all actives have a fitted effect of over 60% in size
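Read-out: hydroperoxide product oxidises ferrous iron, measured as xylenol orange complex via the 573-to-405 nm absorbance ratio after 30 min. Reaction: 50 nM enzyme, 15 min compound preincubation, 45 uM arachidonic acid, 90 min RT, Hepes pH 7.5 with Triton X-100.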
A number is an active result; – = inactive; ? = inconclusive; · = no result given; [ ] = another dose, or the depositor's remark. Calls follow the shape of the dose curve; as a rule, active = well fitted curve in the direction sought with a large enough effect; inconclusive = small, poorly fitted or top-dose-only effect, or another doubt; inactive = no such curve, though single readings can be large; an effect the other way counts as inactive or inconclusive.

SMILES	BRCT PPI green	Pol III holo inh	BRCT inh red	TsaE inh	ALOX15 inhib	15-hLO-2 inh
O=C(O)[C@@H]1[C@@H](C(=O)Nc2ccccc2)[C@@H]2C=C[C@@H]1O2	–[15.4 µM]	–[11.4 µM]	–[15.4 µM]	–	–[11.4 µM]	–[11.4 µM]
COCCN(CCOC)c1nc(C)nc2c1nc(-c1ccccc1)n2CCN(C)C	–	–	–	–	25µM	–
C#C[C@@]1(O)CC[C@H]2[C@H]3CCC4=Cc5oncc5C[C@]4(C)[C@@H]3CC[C@@]21C	·	–	·	–	·	·
CCOC(=O)c1cc(-c2ccc(N)cc2)sc1N	–	–	–	–	25µM	–[2.29 µM]
O=C(NC1(O)C(=O)c2ccccc2C1=O)c1ccccc1	–	–	–	–	–	25.1µM
CC(=O)OC(C)(C)N=Nc1ccc(Br)cc1	·	–[11.4 µM]	·	–	·	·
CCn1c(NC(=S)Nc2ccccc2)nc2ccccc21	·	·	·	·	·	25.1µM
O=C1c2cc([N+](=O)[O-])ccc2-c2ccc3c4ccc5c6c(ccc(c7ccc1c2c73)c64)C(=O)c1cc([N+](=O)[O-])ccc1-5	–[15.4 µM]	3.98µM	–[15.4 µM]	–	–[11.4 µM]	?
CCCCNc1nc(C)nc2c1nc(-c1ccccc1)n2CCN(C)C	–	–	–	–	–	–
CC(C)=CCC/C(C)=C/CO/N=C1/C[C@@H](O)[C@@H](O)[C@@H]2[C@@H]3C(=O)N(C4CCCCC4)C(=O)[C@H]3CC[C@H]12	–[15.4 µM]	·	–[15.4 µM]	·	–[11.4 µM]	·
CCCCCC[C@@H]([C@H](C)O)n1cnc2c(N)ncnc21	–	–	–	–	–	–
CC1=CC(C)(C)N2C(=O)C3(SCC(=O)N3c3ccc(O)cc3)c3cc(C)cc1c32 (stereo not drawn)	–	–	–	–	–	?
O=C(NC(=S)Nc1ccccc1N1CCCC1)c1ccc(-c2cccc([N+](=O)[O-])c2)o1	·	·	·	·	·	7.94µM
CCCn1c(-c2ccc(F)cc2)nc2c(NCC3CCN(C)CC3)nc(C)nc21	–	–	–	–	–	–
O=C(NO)c1ccccc1	–	–	–	–	?	–
C[N+](C)(C)CCN(Cc1cccs1)c1ccccn1	–[15.4 µM]	–[11.4 µM]	–[15.4 µM]	–	–[11.4 µM]	–[11.4 µM]
O=C(COC(=O)c1ccccc1Oc1ccccc1)NCc1ccco1	–	–	–	–	12.6µM	–
Cc1nc(NCCO)c2nc(-c3ccccc3)n(CCN(C)C)c2n1	–	–	–	–	32µM	–
O=C(Nc1cccc(Oc2ccc3c(c2)C(=O)NC3=O)c1)c1ccco1	–	–	–	–	15.8µM	–[11.4 µM]
N.N.N.N.N.N.N.N.N.N.N.N.N.N.O.O.[Ru].[Ru].[Ru]	–	32µM	–	79µM	–	–
COc1ccc(C(=O)[C@H]2[C@H]3[C@@H](C(=O)[C@@H]4OC[C@H]3O4)[C@H]3C=Cc4ccccc4N32)c(OC)c1	·	–	·	–	·	·
CCN(CC)CCCn1c(-c2ccccc2)nc2c(N(CCOC)CCOC)nc(C)nc21	–	–	–	–	–	–
CCc1ccc(C(=O)CSC2=C(C#N)C(c3ccco3)C(C(C)=O)=C(C)N2)cc1 (stereo not drawn)	–	–	–	–	10µM	–
CCOc1ccc2nc(NC(=O)C(CCSC)NS(=O)(=O)c3cccs3)sc2c1 (stereo not drawn)	–	–	–	–	15.8µM	–
O=C(O)C[n+]1ccccc1	–[15.4 µM]	–[11.4 µM]	–[15.4 µM]	–	–[11.4 µM]	–[11.4 µM]
SMILES	BRCT PPI green	Pol III holo inh	BRCT inh red	TsaE inh	ALOX15 inhib	15-hLO-2 inh
O[C@@H](c1cc(-c2ccccc2)nc2c1ccc1ccccc12)[C@@H]1CCCCN1	–[15.4 µM]	–[11.4 µM]	–[15.4 µM]	–	–[11.4 µM]	–[11.4 µM]
O=C1CC(N2CCN(c3ccc(O)cc3)CC2)C(=O)N1Cc1cccs1 (stereo not drawn)	–	–	–	–	12.6µM	?
C[N+](C)(C)[C@@H](C1=CCCC1=O)c1ccccc1	–[15.4 µM]	–[11.4 µM]	–[15.4 µM]	–	–[11.4 µM]	–[11.4 µM]
COc1ccccc1O	–	–	–	–	–	–
O=C(O)C1Nc2c(O)cccc2C2C=CCC12 (stereo not drawn)	–	3.16µM	–	–	?	·
COc1ccc2nc(N3CCCC3)c(C#N)cc2c1	–	–	–	–	?	–
Cc1cccc(CSc2nncc(=O)[nH]2)c1	–	–	–	–	–	–
COc1ccc(OCCC(=O)OCC(=O)NCc2ccco2)cc1	–	–	–	–	12.6µM	–
CCc1nn2cc(-c3ccccc3)nc2s1	–	–	–	–	10µM	–
O=c1cc(O)cc(/C=C\c2ccc(O)c(O)c2)o1	–	6.31µM	–	–	0.794µM	?
Cc1nc(N2CCOCC2)c2nc(-c3ccccc3)n(CCN(C)C)c2n1	–	–	–	–	13µM	–
COc1ccccc1NCCC(=O)OCC(=O)NCc1ccco1	–	–	–	–	?	–
O=C(O)[C@@H]1[C@@H](C(=O)NCc2ccncc2)[C@@H]2C=C[C@@H]1O2	–[15.4 µM]	–[11.4 µM]	–[15.4 µM]	–	–[11.4 µM]	–[11.4 µM]
CCOC(=O)N1CCC(NC(=O)C(CC(C)C)NC(=O)C2CCCCC2)CC1 (stereo not drawn)	–	–	–	–	15.8µM	–
CCN1CCC2(CC1)C(C#N)=C(N)Oc1c2sc2nc(C)cc(C)c12	–	–	–	–	25.1µM	–
COc1ccc(CNc2nc(-c3ccc(N(C)C)cc3)nc3ccccc23)c(OC)c1	–	–	–	–	10µM	–
O=C(Cc1nc2ccccc2s1)c1ccc(O)cc1O	–	–	–	–	15.8µM	–
CCCCC#CC1C=CC(OC(C)=O)C(COC(C)=O)O1 (stereo not drawn)	–[15.4 µM]	·	–[15.4 µM]	·	–[11.4 µM]	·

Compound activity: PubChem BioAssay, National Center for Advancing Translational Sciences (NCATS)
